# Screening data from PubChem BioAssay.
# An excerpt weighted towards active compounds, which were near 2.6% of everything screened.
# EBV LMP1 NFkB – inhibitors of Epstein-Barr LMP1-induced NF-kappaB reporter | LMP1-induced NF-kappaB luciferase reporter cells, luminescence | inhibition, % at 12.5 µM | hit rate 0.69% among 350,000 | AID 504558; in the data active means inhibition above about 41%; inconclusive means no clear call, values can overlap the other calls;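 further: 0% = neutral control wells and 100% = reference inhibitor control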
# TWEAK-Fn14 inh – blocks TWEAK-Fn14 interaction in a reporter cell assay; hit rate 2% among 360,000; AID 1159606; inhibition, % at 10 µM; TWEAK-stimulated Fn14 reporter cells, luciferase luminescence, 8 h; in the data active means inhibition above about 50%
# TROY signal inh – blocks TROY-dependent signaling in reporter cells. Q293 LMP1-TROYcd NF-kB luciferase reporter, 4 h. inhibition, % at 10 µM. hit rate 0.98% among 360,000. AID 1347056;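 active means compounds whose plate-normalised and pattern-corrected inhibition of the luciferase reporter signal at the single screening dose is 50% or more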
# LGR2 inh – inhibitors of bursicon-induced Drosophila LGR2 receptor cAMP signaling; HEK293 LGR2, CRE-luciferase, bursicon-stimulated, 4 h; inhibition, % at 9.99 µM; hit rate 0.35% among 380,000;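 active means drop in luminescence signal, shown as inhibition above about 50% in the replicate tests, limit read from the data, passing the limit was not always enough; inconclusive means probably only some replicates passing the limit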;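 further: agonist challenge used bursicon conditioned medium at about half maximal strength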
# aDG glyco act – increases alpha dystroglycan glycosylation. activation, % at 10 µM. AID 624168. Pro5-aDG cells, alpha-DG glycosylation AlphaScreen (IIH6); 0% Pro5, 100% B10-LARGE cell signal. hit rate 0.22% among 360,000;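 active means activation of at least 8% versus controls, or a plate z-score of at least 8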;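 further: Pro5 are CHO cells carrying HIG-tagged alpha-DG that lacks glycosylation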
# HSP90 inh – HSP90 refolding inhibition in rabbit reticulocyte lysate. luciferase refolding luminescence, 3 h. inhibition, % at 5.6 µM. hit rate 0.91% among 290,000;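 active means inhibition above the screen-wide mean plus 3 SD, computed separately per campaign, cut at about 16% in these data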;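 further: 0% = DMSO wells and 100% = 60 µM geldanamycin wells; inhibitors lower the luminescence because luciferase stays unfolded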
# Numbers without * were called inactive; ? = inconclusive; . = no result given; ! = not confirmed by another sample.
SMILES,EBV LMP1 NFkB,TWEAK-Fn14 inh,TROY signal inh,LGR2 inh,aDG glyco act,HSP90 inh
Cc1ccc(NC(=O)/C=C/c2ccc([N+](=O)[O-])s2)cc1,-170.3,50.5*,16.1,-95.3,0.1,-2.2
C[C@H]1CN([C@@H](C)CO)C(=O)c2cc(NC(=O)Nc3ccc4c(c3)OCO4)ccc2O[C@H]1CN(C)C(=O)NC1CCCCC1,.,.,.,-1.5,.,.
Oc1ccc(Cn2ccnc2)c2cccnc12,-9.9,-4.9,0.4,-19.2,0.5,4.0
Cc1ccc(S(=O)(=O)N(C)C[C@@H]2Oc3ncc(-c4ccncc4)cc3C(=O)N([C@H](C)CO)C[C@H]2C)cc1,.,.,.,-16.5,.,.
C[C@H](CO)N1C[C@H](C)[C@@H](CN(C)S(=O)(=O)CC(F)(F)F)OCc2ccccc2-c2c(n(C)c3ccccc23)C1=O,.,.,.,1.2,.,.
Cc1cccc(NS(=O)(=O)c2ccc(-c3cnc(C4CC4)o3)cc2)c1C,8.0,30.7,57.6*,-4.9,0.1,4.2
O=C1CN(C(=O)Cn2ncc(Cl)c(Cl)c2=O)c2ccccc2N1,-45.7,94.3*,70.2*,105.1*,-0.3,2.0
O=C(CSc1ccc(Cl)cc1)Nc1cccc(-c2nc3ncccc3o2)c1,6.9,70.6*,67.5*,.,-0.1,1.6
CC(=O)N1CC2(C1)[C@H](c1ccc(-c3ccc(C#N)cc3)cc1)[C@@H](CO)N2C(=O)C1CC1,.,.,.,10.7,.,.
CCCCC(=O)OCC(=O)C1(O)Cc2c(O)c3c(c(O)c2C(OC2CC(NC(=O)C(F)(F)F)C(O)C(C)O2)C1)C(=O)c1c(OC)cccc1C3=O (stereo not drawn),47.8*,-198.8,-9.2,-48.3,-0.6,.
CC(C)NC(=O)N(C)C[C@H]1Oc2ccc(NC(=O)Nc3cccc4ccccc34)cc2C(=O)N([C@@H](C)CO)C[C@@H]1C,.,.,.,-17.7,.,.
O=C(C1CC1)N1C[C@@H]2N[C@H](C1)C2c1ccc(-c2ccccc2F)cc1 (stereo partly drawn),.,.,.,88.0*!,.,.
COc1ccccc1N(Cc1ccccc1)S(=O)(=O)c1cccc(C(=O)NC2CC(C)(C)NC(C)(C)C2)c1,2.0,-1.9,11.2,23.0,9.1*,.
CCOC(=O)c1ccc(NC(=O)COc2cc3oc(=O)c(CC(C)O)c(C)c3cc2Cl)cc1 (stereo not drawn),2.2,6.0,17.6,-31.8,0.1,0.8
COc1ccc(C(=O)N2CCN(c3ccccc3OC)CC2)cc1,5.3,10.4,5.5,-12.2,-0.5,-2.4
COc1ccc(NC(=O)N(C)C[C@H]2Oc3c(NC(=O)c4cc(C)nn4C)cccc3C(=O)N([C@H](C)CO)C[C@@H]2C)cc1,.,.,.,-6.2,.,.
CS(=O)(=O)N1CC2(C1)[C@H](c1ccccc1)[C@H](CO)N2CC1CCCC1,.,.,.,-1.5,.,.
COc1ccc(C#Cc2ccc3c(c2)O[C@@H](CN(C)C(C)=O)[C@H](C)CN([C@@H](C)CO)S3(=O)=O)cc1,.,.,.,13.5,.,.
Cc1cc(C)n2c(SC(C)C(=O)NC3(C#N)CCCCC3)nnc2n1 (stereo not drawn),-4.0,67.4*,2.9,-3.6,-0.2,.
COc1cc(CNc2ccc(N3CCCC3)cc2)cc(Cl)c1OC,-9.6,32.4,20.3,.,-0.5,0.1
O=C([C@@H]1[C@@H](CO)[C@@H]2Cn3c(cccc3=O)[C@H]1N2C(=O)c1ccc(F)cc1)N1CCCCC1,.,.,.,-8.0,.,.
O=[N+]([O-])c1ccc(S(=O)(=O)Nc2ccncc2)cc1,-15.1,5.4,-1.5,-1.6,-0.1,-7.4
CCC(C)(C)C1CCc2[nH]nc(C(=O)N/N=C(\C)c3ccco3)c2C1 (stereo not drawn),-8.1,44.5,68.4*,-66.7,0.0,11.7
O=C(C[C@H]1CC[C@H]2[C@@H](COC[C@H](O)CN2C(=O)c2ccccc2)O1)N1CCOCC1,.,.,.,2.2,.,.
CCOC(=O)/C=C/C(=O)Nc1ccc(Oc2ccccc2)cc1,-3.6,70.8*,8.5,101.7*,0.1,-4.0
SMILES,EBV LMP1 NFkB,TWEAK-Fn14 inh,TROY signal inh,LGR2 inh,aDG glyco act,HSP90 inh
CCc1ccc(OCC(=O)NC(NC(=S)Nc2ccc(Cl)cc2)C(Cl)(Cl)Cl)cc1 (stereo not drawn),1.9,72.0*,46.2,26.8,0.8,-4.1
C=CCN1CCc2c(cc(O)c(O)c2Cl)C(c2ccccc2)C1 (stereo not drawn),-3.0,-12.9,-4.0,3.0,-0.2,.
Cc1ccccc1NC(=S)N(Cc1cccnc1)Cc1ccco1,2.2,59.7*,-20.1,-5.3,0.0,3.4
CC(=O)N1CCCc2cc(S(=O)(=O)N3CCCC(C(=O)N4CCN(c5cc(C)ccc5C)CC4)C3)ccc21 (stereo not drawn),15.7,54.0*,44.4,5.9,1.4,-0.5
CC(C)(C)OC(=O)NCCCCCc1cn(CC(=O)NCCCCCCCCCCC(=O)N2CCN(C(=O)OC(C)(C)C)CC2)nn1,12.5,24.7,-10.2,.,0.4,.
O=S(=O)(c1ccc(F)cc1)N1CC[C@@H]2[C@H](CO)Nc3ccc(C#CC4CCCCC4)cc3[C@@H]21,.,.,.,-10.4,.,.
O=C(Nc1ccc(Br)c2ccccc12)c1ccc2ccccc2c1O,15.8,55.3*,50.8*,30.3,0.0,-2.6
Cc1cc(C(=O)COc2ccc(C#N)cc2)c(C)n1-c1ccc2c(c1)OCO2,9.0,88.6*,0.7,-9.2,1.5,-4.1
CCN1C(=O)c2cccc3c(S(=O)(=O)N(C(=O)c4cccnc4)c4ccc(OC)cc4)ccc1c23,0.4,62.5*,32.7,27.1,0.6,-3.2
Cc1ccc(S(=O)(=O)Nc2cccc3c2O[C@H](CN(C)C(=O)Nc2cccc4ccccc24)[C@@H](C)CN([C@H](C)CO)C3=O)cc1,.,.,.,-3.2,.,.
Cc1ccccc1OCC(=O)NNC(=O)C1CCN(c2ncnc3sc(C)c(C)c23)CC1,3.0,44.7,53.0*,-2.4,0.0,.
CCc1nnc(NC(=O)c2ccc(S(=O)(=O)N3CCCCCC3)cc2)s1,3.9,0.0,13.4,.,0.1,1.4
O=c1c2cnn(-c3ccccc3)c2nc(-c2cccs2)n1-c1ccc(Cl)cc1,43.9*,31.1,6.8,9.7,0.5,0.9
Clc1ccc(OCc2nnc3n2N=C(c2ccc4c(c2)OCCO4)CS3)c(Cl)c1,12.4,52.9*,60.0*,.,0.5,-0.9
COCCOC(=O)C1=C(C)NC2=C(C(=O)CC(C)(C)C2)C1c1cc2c(cc1Br)OCO2 (stereo not drawn),5.2,59.6*,6.0,37.0,0.1,-2.2
C[C@H](CO)N1C[C@H](C)[C@H](CN(C)S(=O)(=O)c2ccc(F)cc2)OCCCC[C@H](C)Oc2ccc(NC(=O)C3CCCCC3)cc2C1=O,.,.,.,7.3,.,.
O=C(N/N=C/c1cccc(F)c1)c1c(O)c2c([nH]c1=O)CCCC2,2.8,-10.5,53.3*,-45.0,0.2,-0.7
CN(C)S(=O)(=O)Oc1cccc(C(=O)Nc2ccc(Cl)c(Cl)c2)c1,-19.4,79.5*,46.5,.,4.1,-3.1
